Bioassay records from PubChem.
Rows were chosen to be rich in hits. Some 8.9% of all compounds tested hit in one or more screens of this group.
ALDH1A1 inh: blocks purified human ALDH1A1 activity. P00352. AID 1030. Potency, µM (doses to about 75.3 µM), inactives show top-dose activity, negative = inhibition, usual class: inhibitors. hit rate 7.3% among 220,000. Purified ALDH1A1, NADH fluorescence, propionaldehyde substrate; active = well fitted inhibition curve with a large enough effect, not every such curve was filed as active; inconclusive = small, poorly fitted or top-dose-only effect, or another doubt; inactive = no such curve, though single readings can be large or run the other way;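 also: potency is read from the fitted curve at half-maximal effect; plate controls were no enzyme wells and a reference inhibitor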
Target sequence (P00352 whole entry, looked up): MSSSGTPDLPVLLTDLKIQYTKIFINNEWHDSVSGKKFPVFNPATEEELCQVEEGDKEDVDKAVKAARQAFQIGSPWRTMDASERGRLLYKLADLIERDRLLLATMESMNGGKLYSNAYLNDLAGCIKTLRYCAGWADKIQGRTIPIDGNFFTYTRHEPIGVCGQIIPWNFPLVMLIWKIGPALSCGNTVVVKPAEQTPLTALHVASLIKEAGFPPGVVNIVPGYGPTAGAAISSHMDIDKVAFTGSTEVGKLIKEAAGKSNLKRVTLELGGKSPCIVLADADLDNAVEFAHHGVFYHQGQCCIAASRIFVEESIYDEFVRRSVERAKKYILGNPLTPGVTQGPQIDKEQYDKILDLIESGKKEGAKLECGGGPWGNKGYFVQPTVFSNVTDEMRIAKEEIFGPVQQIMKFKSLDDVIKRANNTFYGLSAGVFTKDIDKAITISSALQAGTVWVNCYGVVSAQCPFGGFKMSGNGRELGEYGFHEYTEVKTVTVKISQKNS
IMPase Li inh: cell-permeable IMPase inhibitors with lithium potentiation; Potency, µM (series often up to 59.4 µM), for the others: at the top dose activity, negative = IMPase inhibition, usual class: inhibitors; CHO-M1 cells, IP1 TR-FRET (IP-One), carbachol + lithium; hit rate 0.35% among 210,000; AID 1457;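 also: IP1 builds up when IMPase is blocked and the TR-FRET signal falls; potency is read from the fitted curve at half-maximal effect; plate controls were basal vehicle for no effect and high inhibitor control for full effect; nearly all actives have a fitted effect of over 50% in size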
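Steps: plate 2000 CHO-M1 cells per well and culture 16–30 h; add compound and lithium; incubate 30 min, 37C; add d2-IP1 tracer and Eu cryptate anti-IP1 antibody in lysis buffer; read after 10 min at room temperature.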
12-hLO inh: 12-hLO (ALOX12) enzyme inhibition | P18054 | purified 12-hLO, xylenol orange hydroperoxide absorbance | Potency, µM (top dose mostly 57.1 µM), inactives show at the highest dose activity change, negative = inhibition, hits mostly inhibitors | hit rate 0.12% among 150,000 | AID 1452; also: potency is read from the fitted curve at half-maximal effect; nearly all actives have a fitted effect of over 55% in size
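150 nM 12hLO, 25 mM Hepes pH 7.0 + 0.01% Triton X-100; cpd preinc 15 min RT; 40 uM arachidonic acid, 30 min RT; Fe-XO 30 min; A573/A405 ratio as read-out.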
NPSR antagonist: blocks cAMP signaling of the human neuropeptide S receptor | CHO-NPSR cells, cAMP TR-FRET, antagonist mode | Potency, µM (series often up to 38.3 µM), inactives show at the highest dose activity change, negative = inhibition, actives largely listed as inhibitors | hit rate 1% among 220,000; also: potency is read from the fitted curve at half-maximal effect; nearly all actives have a fitted effect of over 50% in size
IMPase inh: cell-permeable inhibitors of inositol monophosphatase (IMPase); P97697; CHO-M1 cells, IP1 accumulation, HTRF TR-FRET ratio; 120,000 tested, under 10 active; inhibition (IP1 accumulation), % at 46.1 µM; active = well fitted curve in the direction sought with a large enough effect in the signal ratio, not every such curve was filed as active; inconclusive = small, poorly fitted or top-dose-only effect, or a change in a side signal; inactive = no such curve, though single readings can be large or run the other way; the % refers to the signal ratio;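 also: cells stimulated with carbachol in lithium chloride buffer; plate controls were DMSO basal wells for no effect and reference inhibitor wells for full effect; higher means more IMPase inhibition seen as more IP1 and lower FRET ratio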
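Carbachol-driven Gq signalling in CHO-M1 cells (2000/well) generates IP1. Compounds that block IMPase raise IP1 and so reduce the FRET signal from Eu-anti-IP1 and d2-IP1 after a 10 min room-temperature lysis.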
HPGD inh: inhibitors of human 15-hydroxyprostaglandin dehydrogenase (HPGD). P15428. purified HPGD, NADH fluorescence kinetic, PGE2 substrate. Potency, µM, without a hit: at the top dose activity change, negative = inhibition, most hits filed as inhibitors. hit rate 4.3% among 150,000; active = well fitted inhibition curve with a large enough effect, not every such curve was filed as active; inconclusive = small, poorly fitted or top-dose-only effect, or another doubt; inactive = no such curve, though single readings can be large or run the other way; also: potency is read from the fitted curve at half-maximal effect
Target sequence (P15428 whole entry, looked up): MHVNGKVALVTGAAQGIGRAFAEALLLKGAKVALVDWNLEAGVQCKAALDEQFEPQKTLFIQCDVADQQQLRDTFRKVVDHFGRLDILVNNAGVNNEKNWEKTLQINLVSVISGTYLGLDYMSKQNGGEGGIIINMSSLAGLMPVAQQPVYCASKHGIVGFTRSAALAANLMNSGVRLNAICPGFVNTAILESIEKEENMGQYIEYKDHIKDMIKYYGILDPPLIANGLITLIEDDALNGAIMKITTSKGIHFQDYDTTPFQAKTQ
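20 nM HPGD preincubated 15 min at room temperature with compound in 50 mM Tris-HCl pH 8, 0.01% Tween 20. Started with 1 mM NAD+ and 30 uM prostaglandin E2; NADH fluorescence (360/450 nm) read 5 times over 30-s intervals, last minus first.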
* = called active by the depositor; ? = inconclusive; nt = not tested or not shown; [ ] = remark or other dose. Unless noted, calls follow the shape of the dose curve; as a rule, active = well fitted curve in the direction sought with a large enough effect; inconclusive = small, poorly fitted or top-dose-only effect, or another doubt; inactive = no such curve, though single readings can be large; an effect the other way counts as inactive or inconclusive. Unless noted, % is scaled to controls: 0 for no effect and ±100 for the full control effect.

SMILES	ALDH1A1 inh	IMPase Li inh	12-hLO inh	NPSR antagonist	IMPase inh	HPGD inh
O=C(NCc1ccco1)c1sc2ccccc2c1Cl	?	-0.4%	-3.6%	-9.8%	-6.1	15.8µM*
O=C(CSc1nc(-c2ccccc2)cs1)NCc1ccco1	25.1µM*	7.3%	0.9%	26.6%[46.1 µM]	-13.8	28.2µM*
CCNc1nc(N)nc(Oc2ccc(OCCOc3ccc(Cl)cc3Cl)nn2)n1	-2.5%	19.5%[38.3 µM]	-0.4%	-6.0%[46.1 µM]	11.0	1µM*
COC(=O)c1n[nH]n(-c2cc(Cl)cc(Cl)c2)c1=O	10µM*	nt	nt	-28.8%	nt	nt
CN(C)/C=N/c1nc(Sc2ccc(C(F)(F)F)cc2[N+](=O)[O-])n[nH]1	4.3%	nt	nt	-2.3%	nt	nt
O=[N+]([O-])c1cccc2c(Cl)ccnc12	?	19.2%	nt	-2.3%	nt	nt
Cc1nc2ccccn2c1C(=O)NN	2.24µM*	nt	3.3%	-2.2%[46.1 µM]	-1.7	nt
CN(C)/C=C/C(=O)c1cnc(-c2ccccc2Cl)s1	7.08µM*	0.9%	nt	-7.8%	nt	nt
COc1ccccc1N=C1SC(C(=O)Nc2cccc(Cl)c2Cl)C(N)=C1C(N)=O (configuration not stated)	nt	nt	nt	6.7%[7.67 µM]	nt	nt
Cc1ccccc1CS(=O)(=O)CCC(=O)O	4.1%	-2.8%	nt	18.4%	nt	nt
CCN1C/C(=C/c2cccc([N+](=O)[O-])c2)C(=O)/C(=C/c2cccc([N+](=O)[O-])c2)C1	?	13.9%	3.7%	2.51µM*	nt	-1.9%
COCCCNC(=O)c1ccccc1SC	2.3%	10.0%[38.3 µM]	-2.5%	-4.7%[46.1 µM]	9.2	31.6µM*
O=C(c1nn2c(C(F)(F)F)cc(-c3ccco3)nc2c1Br)N1CCCc2ccccc21	7.94µM*	11.5%[38.3 µM]	?	?	11.8	-26.0%
CCOc1ccc(N2C(=O)CC(N(Cc3ccco3)C(C)=O)C2=O)cc1 (configuration not stated)	20µM*	0.5%	nt	-22.2%	nt	nt
COc1ccc(NC(=O)c2cc(OC)c(OC)c(OC)c2Br)cc1OC	10.6%	-5.5%	1.4%	13.9%	nt	3.0%
COC(=O)c1c(C)oc(C)c1S(=O)(=O)NCc1ccc(OC)cc1	nt	nt	nt	6.0%	nt	nt
CCc1c(C(=O)Nc2ncn(Cc3cccc(C)c3)n2)csc1C	-2.7%	0.0%	19.7%	12.8%[46.1 µM]	-0.9	-14.1%
CN(C)c1ccc(CN(C(=O)c2ccco2)C2CCS(=O)(=O)C2)cc1 (configuration not stated)	7.08µM*	1.5%[38.3 µM]	-1.8%	29.0%[46.1 µM]	6.5	-11.1%
CCOC(=O)c1cc2c(C)[nH]c(C)c2cc(C(=O)OCC)c1=O	25.1µM*	1.9%	nt	16.6%	nt	nt
C=CCNC(=O)Nc1ccc(F)c(Cl)c1	-0.1%	-4.2%	nt	8.2%	nt	nt
CSc1nc(-c2ccccc2)cc(C)c1C#N	?	?	nt	1.5%	nt	nt
CC1(C)CC(=O)C2=C(C1)OC(N)=C(C#N)C21C(=O)N2CCCc3cccc1c32 (configuration not stated)	7.08µM*	15.3%[38.3 µM]	3.4%	-7.5%[46.1 µM]	1.8	-8.7%
CC(=O)c1cccc(NC(=O)CSC(=O)c2ccccc2)c1	?	-1.5%	1.1%	19.8%	-6.3	-10.2%
C=CCn1c(=NC(=O)c2sc3ccccc3c2Cl)sc2cc(S(N)(=O)=O)ccc21	?	10µM*	-2.8%	?	nt	-21.4%
O=C(CSc1ccc([N+](=O)[O-])cc1)Nc1cccc(S(=O)(=O)Nc2ccccc2F)c1	5.01µM*	23.6%	nt	-25.2%	nt	nt
SMILES	ALDH1A1 inh	IMPase Li inh	12-hLO inh	NPSR antagonist	IMPase inh	HPGD inh
Cc1nn(-c2ccccc2)c(Cl)c1/C=N/Nc1ccc(Cl)c(C(=O)O)c1	-8.6%	-7.7%	-2.8%	-26.0%	nt	?
Cc1ccc(OCC(=O)N2N=C(C(F)(F)F)CC2(O)C(C)(C)C)cc1C (configuration not stated)	-2.8%	36.9%[38.3 µM]	-8.4%	-15.6%[46.1 µM]	-1.6	-5.4%
CNc1ccccc1C(C)(C)c1cc(-c2ccco2)n[nH]1	7.94µM*	0.5%[38.3 µM]	-27.3%	-9.7%[46.1 µM]	11.0	-4.1%
O=C(Nc1ccon1)c1ccc(Cl)s1	8.6%	2.1%	-3.0%	3.3%[46.1 µM]	-0.2	17.8µM*
COc1ccc(/C=C/C(=O)Nc2cc(S(=O)(=O)N3CCOCC3)ccc2N2CCCC2)cc1OC	-0.8%	11.1%	nt	0.9%	nt	nt
CC(=O)c1cccc(NC(=S)NC(=O)c2ccc(C)cc2)c1	?	1.5%	nt	-4.2%	nt	nt
O=C(NCCC1=CCCCC1)c1ccc([N+](=O)[O-])cc1	-10.5%	13.0%	-3.2%	-3.3%	-3.2	-16.6%
COc1cccc(CNC(=O)CCC2CCCN(C(=O)c3cccc(Cl)c3)C2)c1 (configuration not stated)	?	6.7%	nt	12.6%	nt	nt
O=C(Oc1ccccc1C(=O)Nc1ccccc1)c1ccc(Br)c([N+](=O)[O-])c1	14.1µM*	11.5%	0.7%	-9.4%	nt	-22.5%
O=C(NCC1CCCO1)c1cccc(F)c1 (configuration not stated)	5.4%	-6.3%[38.3 µM]	-2.8%	-1.3%[46.1 µM]	-2.5	22.4µM*
CCN(CC)c1ccc(O)c(C=Nc2ccc(C)c(C)c2)c1	?	2.0%	nt	-8.7%	nt	nt
CC(=O)c1cccc(CN2CCN(Cc3ccc(C)cc3)C(CCO)C2)c1 (configuration not stated)	8.6%	11.5%	nt	-10.0%	nt	nt
Cc1ccc(C(=O)N2NC(c3ccccc3F)C3C(=O)N(c4cccc(C)c4)C(=O)C32)cc1 (configuration not stated)	2.51µM*	10.3%	-5.5%	13.8%	nt	-27.8%
Cc1ccc(OCC(=O)N(Cc2ccc(N(C)C)cc2)C2CCS(=O)(=O)C2)cc1 (configuration not stated)	17.8µM*	8.3%[38.3 µM]	-7.0%	2.4%[46.1 µM]	-9.2	-11.3%
CN1Cc2c(N3CCOCC3)nc3sc(C#N)c(N)c3c2CC1(C)C	nt	nt	nt	18.4%	nt	nt
O=[N+]([O-])c1cc(S(=O)(=O)Nc2ccccc2)ccc1N1CCN(c2ccc(O)cc2)CC1	31.6µM*	16.4%	-24.8%	-24.2%	nt	-19.8%
CCOCCCNC(=O)C(c1ccc(C)cc1)N(Cc1cccs1)C(=O)c1ccccc1O (configuration not stated)	15.8µM*	12.0%	nt	-30.4%	nt	nt
Cc1cc(NC(=O)CSc2nnc(NC(=O)C3CC(=O)N(c4ccccc4)C3)s2)no1 (configuration not stated)	-2.1%	-3.8%	-1.4%	-1.9%	nt	-13.2%
O=C(c1ccncc1)N1CCN(C2CCC(c3ccccc3)CC2)CC1 (configuration not stated)	nt	nt	nt	3.4%	nt	nt
CC(=O)C1=C(C)NC(=O)NC1c1ccccc1 (configuration not stated)	8.5%	0.3%[38.3 µM]	-1.6%	17.8%[7.67 µM]	2.3	-6.0%
COc1cccc(Nc2ncc3ncc(=O)n(Cc4cccs4)c3n2)c1	?	36.1%	nt	nt	nt	nt
CNCc1ccccc1Sc1ccc(O)c(O)c1	0.562µM*	5.4%	-8.2%	-13.6%	nt	17.8µM*
CC1C(c2ccccc2)=[N+]([O-])C2(CCCCC2)N1O (configuration not stated)	1.0%	4.1%[38.3 µM]	-3.3%	0.9%[46.1 µM]	-11.4	-11.5%
